Measured values from PubChem BioAssay (NCATS).
Results filed as inconclusive are left out. A call without a number means that no potency is given here. Values without a mark were called inactive. Activity calls are given as the source filed them. Unless noted, calls follow the shape of the full dose curve.

Legend:
[1] = qHTS for Inhibitors of the Functional Ribonucleoprotein Complex (vRNP) of Lassa (LASV) Arenavirus: LASV Primary Screen - GLuc reporter signal (AID 1347082; calls by dose curve; tested in HEK293 reporter line; also: nearly all actives have a fitted effect of over 60% in size); settings: LASV minigenome vRNP, Gaussia luciferase reporter; series mostly up to 57.5 µM
[2] = qHTS for Inhibitors of the Functional Ribonucleoprotein Complex (vRNP) of Lassa (LASV) Arenavirus: Viability assay - alamar blue signal for LASV Primary Screen (AID 1347083; calls by dose curve; tested in HEK293 reporter line; also: nearly all actives have a fitted effect of over 80% in size); settings: cell viability, alamar blue fluorescence (LASV minigenome counter-screen); series mostly up to 57.5 µM
[3] = qHTS for Inhibitors of the Functional Ribonucleoprotein Complex (vRNP) of Lymphocytic Choriomeningitis Arenaviruses (LCMV): Viability assay - alamar blue signal for LCMV Primary Screen (AID 1347085; calls by dose curve; tested in HEK293 reporter line; also: nearly all actives have a fitted effect of over 80% in size); settings: alamar blue viability counter-screen, LCMV vRNP screen cells; series mostly up to 57.5 µM
[4] = biological target: Nucleoprotein (Lymphocytic choriomeningitis virus (strain Armstrong)) (UniProt P09992); assay: qHTS for Inhibitors of the Functional Ribonucleoprotein Complex (vRNP) of Lymphocytic Choriomeningitis Arenaviruses (LCMV): LCMV Primary Screen - GLuc reporter signal (AID 1347086); settings: LCMV minigenome vRNP cell assay, Gaussia luciferase reporter; series mostly up to 57.5 µM; also: nearly all actives have a fitted effect of over 70% in size
Potency is read from the fitted curve at half-maximal effect.

Chain of Nucleoprotein (Lymphocytic choriomeningitis virus (strain Armstrong)) (P09992 whole entry, looked up): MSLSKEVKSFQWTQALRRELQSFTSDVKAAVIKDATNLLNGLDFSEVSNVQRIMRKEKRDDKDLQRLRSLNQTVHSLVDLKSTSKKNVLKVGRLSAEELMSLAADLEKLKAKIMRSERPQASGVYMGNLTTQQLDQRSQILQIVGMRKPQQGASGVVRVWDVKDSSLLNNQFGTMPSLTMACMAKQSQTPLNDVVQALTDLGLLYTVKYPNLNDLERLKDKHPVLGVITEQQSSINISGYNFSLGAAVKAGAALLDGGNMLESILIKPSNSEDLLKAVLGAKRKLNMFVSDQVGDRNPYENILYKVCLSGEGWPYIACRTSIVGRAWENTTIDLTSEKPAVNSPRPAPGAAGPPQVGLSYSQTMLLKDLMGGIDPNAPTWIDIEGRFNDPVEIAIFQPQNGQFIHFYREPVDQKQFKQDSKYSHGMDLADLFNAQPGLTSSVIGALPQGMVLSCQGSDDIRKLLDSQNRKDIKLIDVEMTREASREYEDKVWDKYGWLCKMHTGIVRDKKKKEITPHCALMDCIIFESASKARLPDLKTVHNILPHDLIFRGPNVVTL

Row | Compound | Potency [1] | Potency [2] | Potency [3] | Potency [4] | activity change, negative = inhibition [1] | activity change, negative = reduced viability [2] | activity change, negative = lower viability [3] | activity change, negative = inhibition [4]
1 | CC(C)C1Oc2cc3oc(=O)ccc3cc2C1=O (stereo not given) | inactive | inactive | inactive | inactive | – | – | – | –
2 | C=C(CC1CC(O)[C@]2(C)OC3CC4OC5C[C@]6(C)O[C@]7(C)CCC8OC9C[C@]%10(C)OC%11C(C)=CC(=O)OC%11CC%10OC9C[C@@H](C)C8OC7CC6O[C@]5(C)C/C=C\C4OC3CC2O1)C(=O)O (stereo not given in full) | inactive | inactive | inactive | inactive | – | – | – | –
3 | COC(=O)c1cc(O)cc(OC)c1C(=O)c1c(O)cc(C)cc1O | inactive | inactive | inactive | inactive | – | – | – | –
4 | C=C[C@@H](C1=CC(=O)C(OC)=C(OC)C1=O)c1ccccc1 | inactive | inactive | inactive | inactive | – | – | – | –
5 | CNCC(=O)O | inactive | inactive | inactive | inactive | – | – | – | –
6 | CO[C@H]1C[C@H](O[C@H]2[C@H](C)O[C@@H](O[C@@H]3/C(C)=C/C[C@@H]4C[C@@H](C[C@]5(C=C[C@H](C)[C@@H](C6CCCCC6)O5)O4)OC(=O)[C@@H]4C=C(C)[C@@H](O)[C@H]5OC/C(=C\C=C\[C@@H]3C)[C@]54O)C[C@@H]2OC)O[C@@H](C)[C@@H]1O | inactive | inactive | inactive | inactive | – | – | – | –
7 | CC(=O)OC[C@@]12C(=O)[C@@H](O)[C@@H](C)[C@]3(C[C@@H](c4ccoc4)O[C@@H]3OC(C)=O)[C@H]1CCC[C@]21CO1 | inactive | inactive | inactive | inactive | – | – | – | –
8 | CCc1nccc2c1[nH]c1ccccc12 | inactive | inactive | inactive | inactive | – | – | – | –
9 | C[C@@H](C[C@@H](O)[C@H](O)C(C)(C)O)[C@@H]1CC[C@]2(C)C3=CC[C@H]4C(C)(C)C(=O)CC[C@]4(C)[C@H]3CC[C@@]12C | inactive | inactive | inactive | inactive | – | – | – | –
10 | CC1(C)C2CC[C@]3(C)C(CC=C4[C@@H]5C[C@@](C)(CO)[C@@H](O)C[C@]56C[C@@H](OC6=O)[C@]43C)[C@@]2(C)CC[C@@H]1O (stereo not given in full) | inactive | inactive | inactive | inactive | – | – | – | –
11 | COc1ccc(C[C@@H](C)[C@@H](C)Cc2ccc(OC)c(OC)c2)cc1OC | 21.7 µM (active) | 6.11 µM (active) | 12.2 µM (active) | 24.3 µM (active) | – | – | – | –
12 | OC[C@H]1O[C@H](OCc2ccccc2)[C@H](O[C@@H]2OC[C@@H](O)[C@H](O)[C@H]2O)[C@@H](O)[C@@H]1O | inactive | inactive | inactive | inactive | – | – | – | –
13 | COC(=O)C1=COC(O[C@H]2OC(CO)[C@H](O)C(O)C2O)[C@H]2C1C(=O)C[C@@H]2C (stereo not given in full) | inactive | inactive | inactive | inactive | – | – | – | –
14 | CC1=CCC[C@H]2[C@H](C1)C(=O)C[C@@H](C)[C@]2(C)CC/C(=C/CO)CO | inactive | inactive | inactive | inactive | – | – | – | –
15 | O=C1NC2C(=CC(O)C(O)C2O)c2cc3c(c(O)c21)OCO3 (stereo not given) | inactive | inactive | inactive | inactive | – | – | – | –
16 | CCCC1CCOC(C)S1 (stereo not given) | inactive | inactive | inactive | inactive | – | – | – | –
17 | O=c1c(O)c(-c2ccccc2)oc2cc(O)cc(O)c12 | inactive | inactive | inactive | inactive | – | – | – | –
18 | CC(O)CC(=O)O (stereo not given) | inactive | inactive | inactive | inactive | – | – | – | –
19 | c1coc(Cn2cccc2)c1 | inactive | inactive | inactive | inactive | – | – | – | –
20 | CC(C)CCCC(=O)O | inactive | inactive | inactive | inactive | – | – | – | –

Row | Compound | Potency [1] | Potency [2] | Potency [3] | Potency [4] | activity change, negative = inhibition [1] | activity change, negative = reduced viability [2] | activity change, negative = lower viability [3] | activity change, negative = inhibition [4]
21 | O=C1/C(=C\c2ccc(O)c(O)c2)Oc2c1ccc(O[C@@H]1O[C@H](CO)[C@@H](O)[C@H](O)[C@H]1O)c2O | inactive | inactive | inactive | inactive | – | – | – | –
22 | Cn1c2ccccc2c(=O)c2c(O)cccc21 | inactive | inactive | inactive | inactive | – | – | – | –
23 | COc1ccc(CC(C)N)cc1 (stereo not given) | inactive | inactive | inactive | inactive | – | – | – | –
24 | C[C@H]1[C@H](C)CC[C@]2(C)CC[C@]3(C)C(=CC(=O)C4[C@@]5(C)CC[C@H](O)C(C)(C)C5CC[C@]43C)[C@H]12 (stereo not given in full) | inactive | inactive | inactive | inactive | – | – | – | –
25 | OCc1ccccc1O[C@@H]1O[C@H](CO)[C@H](O)[C@H](O)[C@H]1O | inactive | inactive | inactive | inactive | – | – | – | –
26 | CCc1ccc(C=C2SC(=S)NC2=O)cc1 | inactive | inactive | inactive | inactive | – | – | – | –
27 | CC1=CC[C@H](CC=O)C1(C)C | inactive | inactive | inactive | inactive | – | – | – | –
28 | COc1cc(OC)cc(-c2ccc3ncc4ccc(=O)n(-c5ccc(N6CCNCC6)c(C(F)(F)F)c5)c4c3c2)c1 | 10.9 µM (active) | 6.85 µM (active) | 1.93 µM (active) | 3.06 µM (active) | – | – | – | –
29 | COc1ccc(/C=C/C(=O)c2c(OC)cc(O)cc2OC)cc1 | inactive | inactive | inactive | inactive | – | – | – | –
30 | c1ccc(CN(Cc2ccccc2)Cc2ccccc2)cc1 | inactive | inactive | inactive | inactive | – | – | – | –
31 | CCCCCCCCCCCCC(=O)CCCCC(=O)O | inactive | inactive | inactive | inactive | – | – | – | –
32 | C#C[C@]1(O)CC[C@H]2[C@@H]3CCC4=Cc5oncc5CC4(C)[C@H]3CCC21C (stereo not given in full) | inactive | inactive | inactive | inactive | – | – | – | –
33 | O=C[C@H](O)[C@@H](O)[C@H](O[C@H]1O[C@H](CO)[C@@H](O[C@H]2O[C@H](CO)[C@@H](O)[C@H](O)[C@H]2O)[C@H](O)[C@H]1O)[C@H](O)CO | inactive | inactive | inactive | inactive | – | – | – | –
34 | O=C(O)[C@H]1O[C@H](Oc2cc3oc(-c4ccccc4)cc(=O)c3c(O)c2O)[C@H](O)[C@@H](O)[C@H]1O | inactive | inactive | inactive | inactive | – | – | – | –
35 | COc1cc2c(cc1O)CC[n+]1cc3c(OC)c(OC)ccc3cc1-2 | inactive | inactive | inactive | inactive | – | – | – | –
36 | O[C@@H]1COC2[C@@H](O)CO[C@@H]21 (stereo not given in full) | inactive | inactive | inactive | inactive | – | – | – | –
37 | CSCC[C@@H](N)C(=O)O | inactive | inactive | inactive | inactive | – | – | – | –
38 | O=C(O)C=Cc1ccc(Cn2ccnc2)cc1 | inactive | inactive | inactive | inactive | – | – | – | –
39 | C=C(C)[C@@H](O)COc1c2ccoc2cc2oc(=O)ccc12 | inactive | inactive | inactive | inactive | – | – | – | –
40 | Oc1ccc(C=Cc2cc(O)cc(O)c2)cc1 | inactive | inactive | inactive | inactive | – | – | – | –

Row | Compound | Potency [1] | Potency [2] | Potency [3] | Potency [4] | activity change, negative = inhibition [1] | activity change, negative = reduced viability [2] | activity change, negative = lower viability [3] | activity change, negative = inhibition [4]
41 | NCCCCCN | inactive | inactive | inactive | inactive | – | – | – | –
42 | C=C/C(=C/C(=O)C[C@H](C)C[C@@H](C)CC[C@H](O)[C@H](C)C(=O)C[C@@H](O)[C@H](C)[C@@H](C)OC(=O)C[C@@H](O)C1=C(C)C(=O)OC1=O)CC | – | – | – | – | -47.1% [at 11.5 µM] | -113% [at 11.5 µM] | -114% [at 11.5 µM] | -83.6% [at 11.5 µM]
43 | C/C(=C\COc1ccc2ccc(=O)oc2c1)CC[C@@H](O)C(C)(C)O | inactive | inactive | inactive | inactive | – | – | – | –
44 | COc1ccc(C=CC(=O)Nc2ccccc2C(=O)O)cc1OC | inactive | inactive | inactive | inactive | – | – | – | –
45 | CC(C)(O[C@@H]1O[C@H](CO)[C@@H](O)[C@H](O)[C@H]1O)[C@@H]1CC=C(C(=O)O)CC1 | inactive | inactive | inactive | inactive | – | – | – | –
46 | O=C(NCO)c1cccnc1 | inactive | inactive | inactive | inactive | – | – | – | –
47 | CC1=CC(=O)C2=C(C)C[C@@H]3OC(=O)[C@@H](C)[C@H]3C=C12 | inactive | inactive | inactive | inactive | – | – | – | –
48 | CO[C@H]1C=CCCC=CC(=O)O[C@H]([C@H](C)C(=O)CCCC2CC(=O)NC(=O)C2)C(C)=C[C@@H](C)[C@@H]1O | inactive | inactive | inactive | inactive | – | – | – | –
49 | C[C@@H]1OC(O[C@H]2[C@H](Oc3cc(O)c4c(=O)c(O)c(-c5ccc(O)cc5)oc4c3)O[C@H](CO)[C@@H](O)[C@@H]2O)[C@H](O)[C@H](O)[C@H]1O (stereo not given in full) | inactive | inactive | inactive | inactive | – | – | – | –
50 | CCCCC[C@H](O)/C=C/[C@H]1OC(=O)C[C@H](O)[C@@H]1C/C=C\CCCC(=O)O | – | – | – | – | 4.7% [at 5.82 µM] | 8.43% [at 5.82 µM] | 3.55% [at 5.82 µM] | 3.12% [at 5.82 µM]
51 | CC(C)(C)[N+]([O-])=Cc1ccc(S(=O)(=O)O)cc1S(=O)(=O)O | inactive | inactive | inactive | inactive | – | – | – | –
52 | C=CC[C@]12C[C@@H](OC)C(=O)C=C1O[C@@H](c1ccc(OC)c(OC)c1)[C@H]2C | inactive | inactive | inactive | inactive | – | – | – | –
53 | O=C1c2c(O)cc(O)cc2O[C@H](c2ccc(O)c(O)c2)[C@@H]1O | inactive | inactive | inactive | inactive | – | – | – | –
54 | CC1(C)C[C@@H](O)[C@]2(C)CC[C@]3(C)C(=CCC4[C@@]5(C)CC[C@H](O)[C@](C)(CO)C5CC[C@]43C)[C@@H]2C1 (stereo not given in full) | inactive | inactive | inactive | inactive | – | – | – | –
55 | COc1cc2c(cc1O)C(Cc1ccc(O)cc1)[N+](C)(C)CC2 (stereo not given) | inactive | inactive | inactive | inactive | – | – | – | –
56 | Nc1nc2c(ncn2[C@@H]2O[C@H](COP(=O)(O)OP(=O)(O)OP(=O)(O)O)[C@@H](O)C2O)c(=O)[nH]1 (stereo not given in full) | inactive | inactive | inactive | inactive | – | – | – | –
57 | CCCCCCCCCCCCCC | inactive | inactive | inactive | inactive | – | – | – | –
58 | C=C1CC/C=C(\C)CC[C@@H]2[C@@H]1CC2(C)C | inactive | inactive | inactive | inactive | – | – | – | –
59 | CC=C(C)C(=O)OC1CCN2CC=C(COC(=O)C(O)(C(C)OC)C(C)(C)O)C12 (stereo not given) | inactive | inactive | inactive | inactive | – | – | – | –
60 | C/C=C(/C)C(=O)O[C@H]1[C@@H](O)c2c(ccc3ccc(=O)oc23)OC1(C)C | inactive | inactive | inactive | inactive | – | – | – | –
